How the values were obtained:
[1] = system: Human papillomavirus type 1a protein E7 (residues 44-93); test: small molecules binding HPV E7 44-93 – biochemical, small-molecule microarray, residues 44-93, 635 nm fluorescence, primary screen (AID 1108); settings: fluorescence 635 nm, higher = more signal;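 note: E7 fragment applied at 1 µg/mL in TBST for 1 h at 4 C; score combines spot fluorescence with its signal to noise ratio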
[2] = hepatitis C replication reporter changes, two-sided – Huh7 cells, luciferase reporter, HCV replication inhibitor project, primary screen (AID 1109); settings: Huh7 HCV replicon luciferase reporter, 48 h; higher = more signal;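 note: huh7 hepatoma cells harbouring a luciferase neomycin HCV replicon reporter; luciferase luminescence as measure of HCV replicon replication; test concentration not given here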
[3] = biological target: Left-right determination factor 2 (Homo sapiens) (UniProt O00292); test: small molecules binding LEFTY2 protein – biochemical, small-molecule microarray, 635 nm fluorescence scan, primary screen (AID 1110); settings: higher = more signal
[4] = biological target: Calmodulin-1 (Homo sapiens) (UniProt P0DP23); test: small molecules binding calmodulin-1 with EGTA – biochemical, small-molecule microarray, Cy5-labelled CALM1, profiling panel (AID 1111); settings: Cy5-CALM1 binding fluorescence, higher = more signal;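 note: labelled calmodulin applied in Tris saline Tween buffer holding calcium plus EGTA and DTT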
[5] = biological target: Calmodulin-1 (Homo sapiens) (UniProt P0DP23); test: small molecules binding Ca-loaded calmodulin-1 – biochemical, small-molecule microarray, Cy5-labelled CALM1, plus calcium, artefact control for SMM control-protein annotation, profiling panel (AID 1112); settings: Cy5-CALM1 binding fluorescence, higher = more signal;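 note: score merges spot fluorescence with signal to noise from triplicate slides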
[6] = probe aWnt5a binding to arrayed compounds – biochemical, biotinylated probe, 635/667 nm fluorescence, primary screen (AID 1113); settings: small-molecule microarray, higher = more signal;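 note: score merges 667 nm fluorescence intensity with signal-to-noise per printed feature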
[7] = probe aShh binding to arrayed compounds – biochemical, biotinylated probe, 635/667 nm fluorescence, primary screen (AID 1114); settings: small-molecule microarray, higher = more signal;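 note: probe is biotin-labelled aShh protein from a stem cell growth factor screen; measures binding of labelled protein to compounds printed on the slide; score merges feature fluorescence at 667 nm with signal-to-noise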
[8] = probe aNog binding to arrayed compounds – biochemical, biotinylated probe, 635/667 nm fluorescence, primary screen (AID 1115); settings: small-molecule microarray, higher = more signal;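 note: probe is biotinylated aNog protein used at 0.15 µg/mL for 1 h at 4 C; z-score combines 667 nm fluorescence of each spot with its signal to noise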
[9] = biological target: Torsin-1A-interacting protein 1 (Homo sapiens) (UniProt Q5JTV8); test: compound microarray binding of lysate hLAP1 – cell lysate, small-molecule microarray, COS7 lysate, 635/667 nm fluorescence, primary screen (AID 1116); settings: 635 nm fluorescence, higher = more signal
[10] = biological target: Alpha-bungarotoxin (Bungarus multicinctus) (UniProt P60615); test: compounds binding labelled alpha-BTX control protein – biochemical, small-molecule microarray, Alexa647 label, 635/667 nm fluorescence, artefact control for SMM control protein annotation, profiling panel (AID 1117); settings: alpha-BTX-A647 binding fluorescence, higher = more signal
Alpha-bungarotoxin (Bungarus multicinctus), sequence (P60615 whole entry, looked up): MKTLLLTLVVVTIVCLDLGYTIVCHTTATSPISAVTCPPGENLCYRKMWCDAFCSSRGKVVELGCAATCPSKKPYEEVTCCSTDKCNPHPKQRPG

Torsin-1A-interacting protein 1 (Homo sapiens), sequence (Q5JTV8 whole entry, looked up): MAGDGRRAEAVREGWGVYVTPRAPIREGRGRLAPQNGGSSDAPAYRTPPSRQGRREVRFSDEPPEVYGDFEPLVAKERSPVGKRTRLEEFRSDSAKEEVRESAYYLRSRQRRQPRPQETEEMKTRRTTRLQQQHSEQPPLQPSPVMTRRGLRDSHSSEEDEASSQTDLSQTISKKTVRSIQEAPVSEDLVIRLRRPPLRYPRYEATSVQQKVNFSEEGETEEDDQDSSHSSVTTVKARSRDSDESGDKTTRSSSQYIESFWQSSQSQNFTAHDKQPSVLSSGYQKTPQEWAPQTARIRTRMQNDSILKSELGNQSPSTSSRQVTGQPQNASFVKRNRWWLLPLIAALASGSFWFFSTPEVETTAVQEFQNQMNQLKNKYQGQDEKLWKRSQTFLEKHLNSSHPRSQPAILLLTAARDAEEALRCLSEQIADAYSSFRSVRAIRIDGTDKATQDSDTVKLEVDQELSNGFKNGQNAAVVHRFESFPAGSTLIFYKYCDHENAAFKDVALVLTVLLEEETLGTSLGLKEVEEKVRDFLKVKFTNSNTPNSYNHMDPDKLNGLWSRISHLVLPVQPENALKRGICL
Left-right determination factor 2 (Homo sapiens), sequence (O00292 whole entry, looked up): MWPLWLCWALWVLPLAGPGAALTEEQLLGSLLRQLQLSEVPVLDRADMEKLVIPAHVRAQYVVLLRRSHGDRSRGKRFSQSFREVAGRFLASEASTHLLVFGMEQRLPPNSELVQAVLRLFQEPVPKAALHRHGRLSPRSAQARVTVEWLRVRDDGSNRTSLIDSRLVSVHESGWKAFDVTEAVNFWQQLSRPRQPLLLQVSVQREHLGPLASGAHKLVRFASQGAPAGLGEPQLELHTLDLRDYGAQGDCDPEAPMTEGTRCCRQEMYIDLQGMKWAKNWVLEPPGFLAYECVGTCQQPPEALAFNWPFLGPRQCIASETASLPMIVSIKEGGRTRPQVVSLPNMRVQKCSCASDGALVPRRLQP

CCN(CC)c1ccc(N2CC=CC34O[C@@H]5/C=C\CCC(C)OC(=O)C5[C@H]3C(=O)N(CCCCCO)[C@@H]4C2=O)cc1 (stereo not given in full)
composite z-score [1]: -2.06 | z-score [2]: 0.008 | composite z-score [3]: -1.5 | composite z-score [4]: -0.407 | composite z-score [5]: 0.381 | composite z-score [6]: -0.0346 | composite z-score [7]: -0.253 | composite z-score [8]: -0.234 | composite z-score [9]: -1.59 | composite z-score [10]: -0.324

CCCNC(=O)[C@@]1(Sc2ccc(C)cc2)CC(=O)N(Cc2ccccc2C(F)(F)F)[C@@H]1c1ccc(CO)cc1I
composite z-score [1]: 1.38 | z-score [2]: -1.91 | composite z-score [3]: -0.0375 | composite z-score [4]: -0.214 | composite z-score [5]: -0.611 | composite z-score [6]: -0.0519 | composite z-score [7]: 0.0639 | composite z-score [8]: 0.134 | composite z-score [9]: 0.332 | composite z-score [10]: 1.62

O=C(NCc1ccccc1)[C@@H]1c2ccccc2C(=O)N(C2Cc3ccccc3C2)[C@H]1c1ccc(CO)cc1
composite z-score [1]: -0.146 | z-score [2]: -0.51 | composite z-score [3]: -0.322 | composite z-score [4]: 0.158 | composite z-score [5]: 0.229 | composite z-score [6]: -0.101 | composite z-score [7]: 0.194 | composite z-score [8]: 1.13 | composite z-score [9]: 0.628 | composite z-score [10]: 1.22

CC(C)CCC[C@@H](C)[C@H]1CC[C@@]2(C)C3=C(CC[C@]12C)[C@@]1(C)CC[C@H](OC(=O)c2ccc(C(F)(F)F)nc2)C(C)(C)C1CC3 (stereo not given in full)
composite z-score [1]: 0.592 | z-score [2]: 0.336 | composite z-score [3]: 0.31 | composite z-score [4]: -0.0347 | composite z-score [5]: -0.337 | composite z-score [6]: -0.162 | composite z-score [7]: 0.0141 | composite z-score [8]: -0.68 | composite z-score [9]: 0.69 | composite z-score [10]: 0.328

COc1cc(CO)cc(I)c1O[C@H]1C=C(C(=O)NCCO)C[C@@H](N(C(=O)c2cc3ccccc3oc2=O)C2CCCCCC2)[C@@H]1O
composite z-score [1]: -0.914 | z-score [2]: -0.469 | composite z-score [3]: -0.0138 | composite z-score [4]: -0.23 | composite z-score [5]: -0.769 | composite z-score [6]: -0.096 | composite z-score [7]: -0.349 | composite z-score [8]: -0.267 | composite z-score [9]: 0.155 | composite z-score [10]: -0.29

COC(=O)[C@@]1(Cc2ccc(OC)cc2)[C@H]2c3cc(C(=O)N(C)C)n(Cc4ccc(C(F)(F)F)nc4)c3C[C@H]2CN1C(=O)c1ccccc1
composite z-score [1]: 0.714 | z-score [2]: -0.657 | composite z-score [3]: -0.0595 | composite z-score [4]: 0.705 | composite z-score [5]: 0.199 | composite z-score [6]: 0.17 | composite z-score [7]: 0.413 | composite z-score [8]: 0.18 | composite z-score [9]: 1 | composite z-score [10]: -0.173

C=CCOC(=O)[C@H]1[C@@H]2C(=O)O[C@@H](c3ccccc3)[C@@H](c3ccccc3)N2[C@@H](c2ccc(OCCOC(=O)[C@@H]3C[C@@H]4C(=O)N5CCC[C@H]5C(=O)N4[C@@H]3c3cccc(OCCO)c3)cc2)[C@]12C(=O)Nc1ccc(I)cc12
composite z-score [1]: 1.39 | z-score [2]: -1.46 | composite z-score [3]: 0.872 | composite z-score [4]: 0.784 | composite z-score [5]: -0.0883 | composite z-score [6]: -0.0758 | composite z-score [7]: 0.0098 | composite z-score [8]: 0.935 | composite z-score [9]: -0.571 | composite z-score [10]: 1.39

CC(C)[Si](C#CCCCC#N)(Oc1ccccc1Br)C(C)C
composite z-score [1]: 0.845 | z-score [2]: -0.071 | composite z-score [3]: 0.0224 | composite z-score [4]: -0.154 | composite z-score [5]: -0.159 | composite z-score [6]: -0.0512 | composite z-score [7]: -0.0553 | composite z-score [8]: -0.213 | composite z-score [9]: 0.528 | composite z-score [10]: 0.453

From PubChem BioAssay
